Screening data as filed in PubChem.
The list is not random: actives were taken first. Their share in the collection is about 2.4%.
POLB inh: inhibitors of human DNA polymerase beta | Pol beta primer extension/strand displacement, fluorescence kinetic | Potency, µM (highest dose often 114 µM), inactives show at the top dose activity change, negative = inhibition, usual class: inhibitors | actives 1.3% (n = 340,000) | AID 485314; also: potency is read from the fitted curve at half-maximal effect; % is scaled to controls: 0 for no effect and ±100 for the full control effect
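Curves were derived by four-parameter Hill fits of normalized qHTS data. The kinetic fluorescent primer-extension read was taken at 0 and 10 min after 50 nM substrate, following a 15 min room-temperature preincubation of 10 nM enzyme with compounds.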
WRN helicase inh: blocks human WRN helicase; actives 0.46% (n = 360,000); WRN helicase unwinding, fluorescent forked duplex, kinetic; Potency, µM (series often up to 114 µM), inactives show at the highest dose activity change, negative = inhibition, most hits filed as inhibitors; Q14191; AID 651768; also: potency is read from the fitted curve at half-maximal effect; % is scaled to controls: 0 for no effect and ±100 for the full control effect; nearly all actives have a fitted effect of over 55% in size
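WRN at 20 nM final was preincubated with compound for 15 min at room temperature; reaction started with 100 nM forked duplex oligonucleotide carrying fluorophore and quencher plus 2 mM ATP (final). Unwinding followed kinetically by red fluorescence (ex 525/em 598 nm).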
FEN1 inh: inhibitors of human flap endonuclease 1; P39748; Recombinant FEN1 flap cleavage, fluorescence, 15 min; Potency, µM (highest dose often 114 µM), inactives show top-dose activity change, negative = inhibition, most hits filed as inhibitors; actives 0.35% (n = 390,000); also: potency is read from the fitted curve at half-maximal effect; % is scaled to controls: 0 for no effect and ±100 for the full control effect; nearly all actives have a fitted effect of over 65% in size
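Reaction started by adding substrate (50 nM final) to 10 nM enzyme after 15 min room-temperature compound preincubation. Reads at 0 and 15 min, with data normalized and fitted to a four-parameter Hill equation.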
Pol eta inh-1: inhibitors of human DNA polymerase eta; recombinant Pol eta, fluorescent DNA replication assay; AID 588591; actives 1.2% (n = 390,000); Potency, µM (titrated, usually from 114 µM), inactives show at the top dose activity change, negative = inhibition, usual class: inhibitors; also: potency is read from the fitted curve at half-maximal effect; % is scaled to controls: 0 for no effect and ±100 for the full control effect
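Fluorescent replication assay: 50 nM final substrate added after a 15 min room-temperature compound preincubation with 10 nM enzyme. Signal taken at 0 min and again at 10 min.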
Pol kappa inh-1: DNA polymerase kappa (human) inhibition; Q9UBT6; Potency, µM (top dose mostly 107 µM), without a hit: at the top dose activity, negative = inhibition, hits mostly inhibitors; actives 0.53% (n = 400,000); AID 588579; purified Pol kappa, fluorescent DNA synthesis assay, 10 min; also: potency is read from the fitted curve at half-maximal effect; % is scaled to controls: 0 for no effect and ±100 for the full control effect
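Enzyme at 10 nM met test compounds for 15 min at room temperature. Substrate addition (50 nM final) began the reaction, which was monitored by fluorescence at 0 and 10 min.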
Pol iota inh: inhibitors of human DNA polymerase iota. Pol iota fluorescent replication assay, 10 min. Potency, µM (titrated, usually from 115 µM), for inactives: at the top dose activity, negative = inhibition, usual class: inhibitors. actives 1% (n = 390,000). AID 588590; also: potency is read from the fitted curve at half-maximal effect
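Pol iota at 10 nM preincubated 15 min with compounds at room temperature; reaction started with fluorescent substrate, 50 nM final. Fluorescence read kinetically at 0 and 10 min; buffer-only wells as negative control.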
GALK inh confirm: galactokinase (human) inhibition, confirmation; shares compounds with Pol eta inh-1; purified GALK, Kinase-Glo ATP depletion luminescence; Potency, µM (series often up to 115 µM), for inactives: at the highest dose activity, negative = inhibition, actives largely listed as inhibitors; actives 70% (n = 150); AID 2015
GALK redox cs: redox cycling activity in phenol red-HRP assay; Phenol red-HRP H2O2 redox cycling, absorbance 600 nm; shares compounds with Pol eta inh-1; Potency, µM (highest dose often 115 µM), for inactives: at the top dose activity change, negative = H2O2 signal, usual class: inhibitors; actives 40% (n = 150)
HEK293 tox: counter-screen for GALK inhibitors: HEK293 cell cytotoxicity; AID 2547; HEK-293 viability, ATP luminescence (CellTiter-Glo), 24/48 h; actives 10% (n = 170); shares compounds with Pol eta inh-1; Potency, µM (highest dose often 46.1 µM), inactives show at the highest dose activity change, negative = cytotoxicity, most hits filed as inhibitors; also: potency is read from the fitted curve at half-maximal effect; % is scaled to controls: 0 for no effect and ±100 for the full control effect
Pol kappa inh-2: confirmation of human DNA polymerase kappa inhibitors; shares compounds with Pol eta inh-1; purified Pol-kappa, fluorescent strand-displacement substrate; Potency, µM, hits mostly inhibitors; actives 76% (n = 920); AID 720501; also: potency is read from the fitted curve at half-maximal effect
Pol eta inh-2: confirmation of human DNA polymerase eta inhibitors; shares compounds with Pol eta inh-1; Potency, µM, actives largely listed as inhibitors; actives 64% (n = 2,600); Pol eta primer extension, TAMRA/BHQ fluorescence, 10 min; also: potency is read from the fitted curve at half-maximal effect
* hit, by the source's call; ? = inconclusive; nt = no result shown; [ ] = another dose, or the depositor's remark. Calls follow the shape of the dose curve; as a rule, active = well fitted curve in the direction sought with a large enough effect; inconclusive = small, poorly fitted or top-dose-only effect, or another doubt; inactive = no such curve, though single readings can be large; an effect the other way counts as inactive or inconclusive.

SMILES	POLB inh	WRN helicase inh	FEN1 inh	Pol eta inh-1	Pol kappa inh-1	Pol iota inh	Pol eta inh-2	others
O=C(O)c1cc([N+](=O)[O-])cc2c1C=Cc1ccccc1O2	56µM*	-4%[11.6 µM]	13%	28µM*	?	?	nt	Pol kappa inh-2=?
CSc1nnc(-c2ccco2)c(-c2ccco2)n1	8.9µM*	?	-20%	11µM*	?	?	?
C[C@H](NC(=O)C1CCC(CNC(=O)[C@@H]2CCCN2C(=O)OC(C)(C)C)CC1)C(=O)O (some centres undefined)	-28%	-2%	16%	-13%	2%	22%	nt	GALK inh confirm=-2%;GALK redox cs=2%;HEK293 tox=2%
COc1cccc(NC(=O)CSc2nc3c(oc4ccccc43)c(=O)n2Cc2ccco2)c1	0%	nt	-3%	-15%	1%	0%	nt
N#Cc1cc(C(=O)c2ccccc2O)cn(-c2nccs2)c1=O	20µM*	-7%[11.6 µM]	-18%	16µM*	-29%	-16%	67*
Cc1oc2c(c1C(=O)Nc1cccc(C(=O)O)c1)CCCC2	?	-7%[11.6 µM]	-13%	50µM*	-15%	79µM*	?
O=C(NCCc1ccccc1)c1ccc(CSc2nc3ccncc3n2Cc2ccccc2)cc1	9%	nt	-16%	-15%	1%	30%	nt
COc1ccc(/C=C2\SC(=S)N(CCCC(=O)Nc3ccc(C(=O)O)cc3)C2=O)cc1OC	?	?	?	?	-27%	56µM*	nt	Pol kappa inh-2=42*
COc1ccc(NC(=O)COC(=O)c2cccc(S(=O)(=O)N(C)C)c2)cc1	-4%	-5%	-7%	-7%	-5%	35%	nt
CCN(CC(=O)Nc1ccc(NC(C)=O)cc1)C(=O)CSc1ncnc2sc(C)c(C)c12	nt	-3%[11.6 µM]	-29%	?	-18%	?	?
O=c1oc(-c2ccc(C(F)(F)F)cc2)nn1Cc1cc(Cl)ccc1O	nt	nt	nt	nt	9%[60.1 µM]	nt	nt
COc1ccc(NC(=O)CN2C(=O)NC3(CCCC3)C2=O)cc1OC	59%	2%[11.6 µM]	-6%	-7%	-17%	?	?
CCOc1ccc(/C=c2\sc3nc(-c4ccco4)nn3c2=O)cc1OCC	1%	?	1%	14µM*	?	?	?
COc1ccc(-c2nc3cnc(OC)nc3n(Cc3cccc(OC)c3)c2=O)cc1	nt	nt	nt	nt	-2%[60.1 µM]	nt	nt
Cc1ccc(S(=O)(=O)c2c(N)n(-c3ccccc3)c3nc4ccccc4nc23)cc1	17%	?	-11%	-9%	-11%	24%	nt
O=C(COc1ccccc1C(=O)Nc1ccccc1)Nc1ccc(-c2ccccc2)cc1	nt	nt	-7%	nt	-2%	-13%	nt
CCOc1cc(CNc2ccc(O)cc2)ccc1OCc1ccc(Cl)cc1	?	nt	?	-23%	?	7.9µM*	?
Cc1cc2nc(-c3ccc(SCc4ccc(C(=O)O)cc4)nc3)[nH]c2cc1C	22µM*	?	?	28µM*	-18%	?	38*
CC(=O)NCCNc1nc(-c2cccc(C#N)c2)nc2ccccc12	nt	nt	nt	nt	4%[60.1 µM]	nt	nt
Cc1cc(OCCCSc2nc(-c3ccc(C(C)(C)C)cc3)nc3cc(=O)[nH]n23)ccc1Cl	40µM*	nt	?	79µM*	?	?	?
CC1CCC/C=C/C(=O)c2c(O)cc(O)cc2CC(=O)O1 (centres undefined)	-15%	-12%[11.6 µM]	0%	35µM*	79µM*	18µM*	76*
CCc1cc(C(=O)Nc2ccc(S(=O)(=O)NC3=NCCCCC3)cc2)sc1C	nt	?	-19%	56µM*	50µM*	22µM*	?
C[C@]12CCC(=O)C=C1CCC1C2C(=O)C[C@]2(C)C1CC[C@]2(O)C(=O)CO (some centres undefined)	nt	nt	nt	nt	10%[60.1 µM]	nt	nt
CN(C)C1(CN=Cc2cc(Cl)cc([N+](=O)[O-])c2O)CCCCC1	14µM*	-13%	-20%	?	?	?	?
Cc1nnc(C)n1/N=C/c1ccc(-c2ccccc2Cl)o1	60%	11%	-4%	-12%	-2%	129%	nt
SMILES	POLB inh	WRN helicase inh	FEN1 inh	Pol eta inh-1	Pol kappa inh-1	Pol iota inh	Pol eta inh-2	others
O=C(N/N=C/c1ccc(O)c(O)c1)c1ccc(-n2cnnn2)cc1	nt	2%[11.6 µM]	-24%	22µM*	79µM*	45µM*	?
Cc1cccc(NC(=O)C(C)SCc2nc3sc(C)c(C)c3c(=O)[nH]2)n1 (centres undefined)	?	?	8%	?	-5%	?	nt
O=C(C[n+]1cccc2cccc(O)c21)c1ccc(F)cc1	nt	nt	0%	nt	1%	39%	nt
CSC1=NSC2=NC(=O)/C(=C\c3coc4ccccc4c3=O)C(=N)N12	25µM*	56µM*	79µM*	13µM*	?	?	?
CCc1ccc2occ(CC(=O)Nc3nnc(C)s3)c2c1	5%	nt	6%	-14%	14%	?	nt
C=CCOc1cccc(C2C(C(=O)c3ccco3)=C(O)C(=O)N2Cc2ccncc2)c1 (centres undefined)	3%	-2%	-4%	4%	-5%	9%	nt
O=C1Nc2ccccc2Oc2cc(Oc3ccccc3)ccc21	-42%	nt	-25%	nt	?	79µM*	?
CC(=O)Nc1ccc(/C=C/c2nc3ccccc3s2)cc1	nt	nt	?	nt	4%	?	nt
CC(C)(C)NC[C@H](O)CSc1nc(-c2ccc(C(N)=O)s2)cs1	nt	nt	nt	nt	-1%[19.4 µM]	nt	nt
Cc1nc2ccccc2n1CCc1nc2c3ccccc3nc(SCc3ccccc3F)n2n1	2%	nt	-6%	-8%	-3%[60.1 µM]	29%	nt
